Here are results for six compounds from PubChem BioAssay (EPA / NIEHS).

Molecules are shown by their SMILES. Inconclusive results are not listed. Active and inactive are the calls of the source. How the source made its calls, unless noted: active means hit-call score of the fitted dose curve at least 0.9, where 1 is the maximum; inactive means score below 0.9.

Experiment [1] can be described thus: ACEA_ER_80hr: ACEA Biosciences xCELLigence Real-Time Cell Analysis on Estrogen Receptor Agonism for Proliferation (AID 2282667; active means hit-call score of the fitted dose curve at least 0.9, where 1 is the maximum). As to conditions: T47D proliferation, impedance (xCELLigence), 80 h. The method, boiled down: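 Real-time impedance growth kinetics of human T-47D breast cells read 80 h after dosing, gain-of-signal fitted relative to DMSO. Compounds: 1:4 serial series, top final concentration 100 uM, n = 2.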

Experiment [2] can be described thus: ATG_CRE_CIS: Attagene CIS-FACTORIAL HepG2 Assay for human cAMP Responsive Element (CRE) binding protein 3 (AID 2282926). As to conditions: HepG2 CRE cis-reporter, Attagene multiplexed mRNA; actives raise or lower the signal. In a few lines: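 Multiplexed transcription-unit reporters transfected into HepG2; 24 h dosing; RT-PCR/capillary electrophoresis fluorescence read-out; bidirectional fit vs DMSO.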

In experiment [3] the target is CCAAT/enhancer-binding protein beta (Homo sapiens) (UniProt P17676). The experiment can be described thus: ATG_C_EBP_CIS: Attagene CIS-FACTORIAL HepG2 Assay for human CCAAT/Enhancer Binding Protein (C/EBP) beta (AID 2282927). As to conditions: HepG2 Attagene cis-factorial transcription factor reporter; actives raise or lower the signal. The method, boiled down:
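HepG2, transient MRTU transfection, 24 h treatment. RT-PCR plus CE fluorescence; DMSO negative control, bidirectional fit.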

Experiment [4] in a line: ATG_CMV_CIS: Attagene CIS-FACTORIAL HepG2 Assay for human CMV (Internal Marker) (AID 2282928).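 Further: endpoint acts as a background internal control marker rather than a target.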 As to conditions: HepG2 CMV promoter reporter, transcription factor profiling; actives raise or lower the signal. In a few lines: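 Endogenous transcription factor activity read in HepG2 via transfected cis-promoter reporter units. After 24 h dosing, reporter mRNA measured by RT-PCR/capillary electrophoresis; gain or loss of signal fit relative to DMSO.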

The nature of experiment [5]: ATG_DR4_LXR_CIS: Attagene CIS-FACTORIAL HepG2 Assay for human Liver X Receptor (LXR), DR4 submotif (AID 2282929). As to conditions: HepG2 Attagene DR4 cis-reporter, mRNA transcription; actives raise or lower the signal. In a few lines: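 Readout: reporter transcript fluorescence after RT-PCR and capillary electrophoresis, fitted bidirectionally against DMSO controls. Human HepG2 liver cells carried transiently transfected multiplexed reporter constructs; endogenous transcription factor activity measured 24 h post-dosing.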

Experiment [6] has as its target Aryl hydrocarbon receptor (Homo sapiens) (UniProt P35869). The experiment can be described thus: ATG_Ahr_CIS: Attagene CIS-FACTORIAL HepG2 Assay for human Aryl Hydrocarbon Receptor (Ahr) (AID 2282930). As to conditions: HepG2 AhR cis-factorial reporter transcription; actives raise or lower the signal. The method, boiled down:
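Endogenous factor activity is tracked through cis-promoter reporter units transfected into HepG2 cells. Transcript levels at 24 h are read by fluorescent RT-PCR and capillary electrophoresis, with activity in either direction scored relative to DMSO.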

A short description of experiment [7]: ATG_AP_1_CIS: Attagene CIS-FACTORIAL HepG2 Assay for human Activator Protein 1 (AP-1) (AID 2282931). Particulars: HepG2 Attagene cis-factorial AP-1 reporter mRNA; actives raise or lower the signal. The method, boiled down: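 Reporter transcripts were measured 24 h after dosing by RT-PCR and capillary electrophoresis of fluorescent fragments. Cells: HepG2 carrying transfected cis-regulated reporter constructs reading endogenous factor activity. Gain or loss fitted against DMSO.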

Experiment [8] is described as follows: ATG_AP_2_CIS: Attagene CIS-FACTORIAL HepG2 Assay for human Activator Protein 2 (AP-2) (AID 2282932). As to conditions: HepG2 AP-2 cis-reporter, Attagene transcription factor profiling; actives raise or lower the signal. The method, boiled down: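 HepG2 cells transiently transfected with cis-element reporter units and exposed for 24 h. Reporter mRNA measured by RT-PCR, FAM labelling, HpaI digestion and capillary electrophoresis. Changes in either direction fitted relative to DMSO.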

Experiment [9] is described as follows: ATG_BRE_CIS: Attagene CIS-FACTORIAL HepG2 Assay for human Bone Morphogenetic Protein (BMP) Response Element (BRE) (AID 2282933). Particulars: HepG2 BMP response element reporter, Attagene transcription factor profiling; actives raise or lower the signal. The method, boiled down:
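Multiplexed cis-reporter assay, HepG2, 24 h exposure. mRNA from reporter units quantified via RT-PCR/CE; DMSO baseline; bidirectional curve fit.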

Experiment [10] concerns the target Retinoic acid receptor alpha (Homo sapiens) (UniProt P10276). The experiment can be described thus: ATG_DR5_RAR_CIS: Attagene CIS-FACTORIAL HepG2 Assay for human Retinoic Acid Receptor Alpha (RARE), DR5 submotif (AID 2282934). Particulars: HepG2 Attagene cis-factorial RARE DR5 reporter, mRNA; actives raise or lower the signal. In a few lines: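 After 24 h of chemical exposure, transiently transfected HepG2 cells were lysed for total RNA; the DR5-regulated reporter transcript was quantified via RT-PCR and capillary electrophoresis, with activity fitted bidirectionally against DMSO.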

Experiment [11] deals with Transcription factor E2F1 (Homo sapiens) (UniProt Q01094). The experiment can be described thus: ATG_E2F_CIS: Attagene CIS-FACTORIAL HepG2 Assay for human E2F Transcription Factor 1 (AID 2282935). As to conditions: HepG2 Attagene cis-reporter, E2F reporter RNA transcripts; actives raise or lower the signal. In a few lines:
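Endogenous E2F1 activity read through cis-promoter reporter units transfected into HepG2. After 24 h compound treatment, reporter mRNA measured by RT-PCR, HpaI digestion and capillary electrophoresis. Bidirectional fit versus DMSO.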

Experiment [12] can be described thus: ATG_E_Box_CIS: Attagene CIS-FACTORIAL HepG2 Assay for human Enhancer Box (E-box) (AID 2282936). As to conditions: HepG2 E-box cis-reporter transcription, actives raise or lower the signal. In a few lines:
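HepG2 cells transiently transfected with multiplexed cis-element reporter units, dosed 24 h; reporter mRNA quantified by RT-PCR, 6-FAM labelling, HpaI digestion and capillary electrophoresis. E-box (USF1) signal fitted bidirectionally vs DMSO.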

Experiment [13] is described as follows: ATG_M_61_CIS: Attagene CIS-FACTORIAL HepG2 Assay for M61 Transcription Factor (Internal Marker) (AID 2282937). As to conditions: HepG2 Attagene CIS-FACTORIAL M61 internal marker reporter; actives raise or lower the signal. The method, boiled down: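 Readout: fluorescent reporter mRNA fragments resolved by capillary electrophoresis after RT-PCR. Transiently transfected human HepG2 cells carried MRTU constructs reporting endogenous TF activity; 24 h chemical exposure; gain or loss of signal fitted relative to DMSO.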

Experiment [14] can be described thus: ATG_EGR_CIS: Attagene CIS-FACTORIAL HepG2 Assay for human Early Growth Response 1 (EGR1) (AID 2282938). As to conditions: HepG2 Attagene CIS-FACTORIAL EGR reporter mRNA; actives raise or lower the signal. In a few lines:
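Read-out: fluorescent reporter-mRNA fragments resolved by capillary electrophoresis after RT-PCR, 24 h post-dose in transiently transfected HepG2. Endogenous transcription-factor activity reported via cis-element-regulated reporter units; gain or loss fitted relative to DMSO.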

Experiment [15] is described as follows: ATG_M_19_CIS: Attagene CIS-FACTORIAL HepG2 Assay for M19 Transcription Factor (Internal Marker) (AID 2282939). Particulars: HepG2 Attagene CIS-FACTORIAL M19 internal marker reporter; actives raise or lower the signal. In a few lines:
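Signals come from fluorescence of labelled reporter-specific PCR fragments resolved by capillary electrophoresis, following 24 h treatment of HepG2 cells transfected with cis-promoter reporter units; activity was fitted in both directions relative to DMSO.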

Experiment [16] is described as follows: ATG_ERE_CIS: Attagene CIS-FACTORIAL HepG2 Assay for Estrogen Response Element (ERE) (AID 2282940). As to conditions: HepG2 ERE cis-reporter, Attagene RNA transcript; actives raise or lower the signal. The method, boiled down: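 Fluorescence of capillary-separated, FAM-labelled reporter cDNA fragments indicates reporter mRNA levels in HepG2 cells exposed to chemicals for 24 h. Transient transfection with cis-regulated units; data fitted in both directions against DMSO.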

A short description of experiment [17]: ATG_Ets_CIS: Attagene CIS-FACTORIAL HepG2 Assay for human Erythroblast Transformation Specific (ETS) (AID 2282941). As to conditions: HepG2 ETS cis-reporter transcription, actives raise or lower the signal. The method, boiled down: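 Steps: transfect HepG2 with multiple reporter units; treat compound 24 h; isolate RNA, DNase-treat, reverse-transcribe; PCR-amplify, label with 6-FAM, digest with HpaI; separate by capillary electrophoresis. Activity fitted both directions versus DMSO.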

Experiment [18] concerns the target Hepatocyte nuclear factor 3-beta (Homo sapiens) (UniProt Q9Y261). The experiment can be described thus: ATG_FoxA2_CIS: Attagene CIS-FACTORIAL HepG2 Assay for human Forkhead box A2 (FOXA2) (AID 2282942). Particulars: HepG2 cis-reporter transcription factor activity, 24 h; actives raise or lower the signal. In a few lines:
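Readout: fluorescent reporter transcripts resolved by capillary electrophoresis after RT-PCR. Transiently transfected HepG2, 24 h compound exposure, endogenous TF activity at cis promoter elements. Gain or loss of signal fitted relative to DMSO.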

Experiment [19] in a line: ATG_FoxO_CIS: Attagene CIS-FACTORIAL HepG2 Assay for human Forkhead box O (FoxO) (AID 2282943). Particulars: HepG2 Attagene cis-reporter, FoxO element, mRNA; actives raise or lower the signal. In a few lines: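 Transfected HepG2 reporter cells exposed to test chemical for 24 h; reporter RNA measured by reverse transcription, PCR and fluorescent capillary electrophoresis; curves fitted for increases and decreases against DMSO.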

Experiment [20] is described as follows: ATG_GATA_CIS: Attagene CIS-FACTORIAL HepG2 Assay for human GATA Binding Protein (AID 2282944). As to conditions: HepG2 GATA cis-element reporter, Attagene multiplex mRNA; actives raise or lower the signal. The method, boiled down:
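After transfecting HepG2 cells with multiple cis-regulated reporter units, chemicals are dosed for 24 h; isolated RNA undergoes RT-PCR and fluorescent labeling before capillary electrophoresis, with activity expressed against DMSO.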

Chain of Retinoic acid receptor alpha (Homo sapiens) (P10276 whole entry, looked up): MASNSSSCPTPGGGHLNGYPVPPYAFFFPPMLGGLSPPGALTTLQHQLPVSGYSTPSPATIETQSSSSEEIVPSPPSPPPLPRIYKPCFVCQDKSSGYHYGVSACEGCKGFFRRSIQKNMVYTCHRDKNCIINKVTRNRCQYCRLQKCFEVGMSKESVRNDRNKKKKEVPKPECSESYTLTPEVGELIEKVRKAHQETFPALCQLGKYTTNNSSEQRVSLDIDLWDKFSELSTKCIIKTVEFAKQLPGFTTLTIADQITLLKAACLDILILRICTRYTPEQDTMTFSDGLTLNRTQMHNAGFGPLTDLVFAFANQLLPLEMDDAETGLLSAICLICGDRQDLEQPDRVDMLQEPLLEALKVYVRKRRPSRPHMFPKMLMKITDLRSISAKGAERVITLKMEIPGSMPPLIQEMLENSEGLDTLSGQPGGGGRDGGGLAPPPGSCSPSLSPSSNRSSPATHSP
Chain of Aryl hydrocarbon receptor (Homo sapiens) (P35869 whole entry, looked up): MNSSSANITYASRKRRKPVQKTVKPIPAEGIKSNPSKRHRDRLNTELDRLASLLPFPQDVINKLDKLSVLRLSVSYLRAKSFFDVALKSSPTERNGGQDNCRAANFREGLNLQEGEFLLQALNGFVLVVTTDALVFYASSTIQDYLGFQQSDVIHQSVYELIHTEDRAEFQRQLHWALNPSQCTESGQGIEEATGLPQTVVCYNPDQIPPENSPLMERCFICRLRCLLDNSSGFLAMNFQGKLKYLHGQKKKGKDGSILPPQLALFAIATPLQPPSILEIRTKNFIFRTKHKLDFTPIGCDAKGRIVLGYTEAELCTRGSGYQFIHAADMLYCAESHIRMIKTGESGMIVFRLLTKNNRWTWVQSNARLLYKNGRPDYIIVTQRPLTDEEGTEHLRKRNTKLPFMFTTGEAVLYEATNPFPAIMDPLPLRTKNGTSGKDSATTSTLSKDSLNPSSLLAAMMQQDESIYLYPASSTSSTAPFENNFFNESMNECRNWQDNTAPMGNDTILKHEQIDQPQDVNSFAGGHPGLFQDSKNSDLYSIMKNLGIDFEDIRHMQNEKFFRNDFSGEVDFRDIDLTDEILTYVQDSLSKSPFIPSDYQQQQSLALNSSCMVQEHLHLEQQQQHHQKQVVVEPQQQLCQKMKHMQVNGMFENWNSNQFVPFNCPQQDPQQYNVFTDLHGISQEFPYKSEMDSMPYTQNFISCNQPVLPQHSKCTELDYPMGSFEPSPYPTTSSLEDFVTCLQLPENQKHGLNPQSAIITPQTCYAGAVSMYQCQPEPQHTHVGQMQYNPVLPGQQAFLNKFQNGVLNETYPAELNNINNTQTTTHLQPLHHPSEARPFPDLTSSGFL
Chain of Transcription factor E2F1 (Homo sapiens) (Q01094 whole entry, looked up): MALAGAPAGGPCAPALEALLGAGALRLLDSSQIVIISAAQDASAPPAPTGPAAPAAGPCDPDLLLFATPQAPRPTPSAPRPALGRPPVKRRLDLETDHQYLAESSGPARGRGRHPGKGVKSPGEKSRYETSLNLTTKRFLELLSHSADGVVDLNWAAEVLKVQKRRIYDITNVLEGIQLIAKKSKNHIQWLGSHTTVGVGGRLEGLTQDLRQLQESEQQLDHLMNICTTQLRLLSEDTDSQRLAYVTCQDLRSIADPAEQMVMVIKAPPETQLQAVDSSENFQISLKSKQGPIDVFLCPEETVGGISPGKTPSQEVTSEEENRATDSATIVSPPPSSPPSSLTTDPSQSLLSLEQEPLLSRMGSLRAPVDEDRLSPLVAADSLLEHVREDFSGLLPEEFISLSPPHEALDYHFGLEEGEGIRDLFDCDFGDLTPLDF
Chain of Hepatocyte nuclear factor 3-beta (Homo sapiens) (Q9Y261 whole entry, looked up): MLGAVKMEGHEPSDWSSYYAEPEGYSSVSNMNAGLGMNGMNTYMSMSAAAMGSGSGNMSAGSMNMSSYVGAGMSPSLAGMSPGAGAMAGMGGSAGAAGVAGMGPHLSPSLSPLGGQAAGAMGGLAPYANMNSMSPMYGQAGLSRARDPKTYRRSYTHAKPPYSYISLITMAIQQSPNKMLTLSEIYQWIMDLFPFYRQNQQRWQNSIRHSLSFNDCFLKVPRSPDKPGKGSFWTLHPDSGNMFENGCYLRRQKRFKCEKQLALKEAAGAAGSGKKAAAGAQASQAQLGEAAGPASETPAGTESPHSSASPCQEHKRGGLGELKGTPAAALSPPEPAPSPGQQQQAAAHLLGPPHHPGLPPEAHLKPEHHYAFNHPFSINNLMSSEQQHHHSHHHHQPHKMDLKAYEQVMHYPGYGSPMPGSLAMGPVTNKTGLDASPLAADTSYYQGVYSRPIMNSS
Chain of CCAAT/enhancer-binding protein beta (Homo sapiens) (P17676 whole entry, looked up): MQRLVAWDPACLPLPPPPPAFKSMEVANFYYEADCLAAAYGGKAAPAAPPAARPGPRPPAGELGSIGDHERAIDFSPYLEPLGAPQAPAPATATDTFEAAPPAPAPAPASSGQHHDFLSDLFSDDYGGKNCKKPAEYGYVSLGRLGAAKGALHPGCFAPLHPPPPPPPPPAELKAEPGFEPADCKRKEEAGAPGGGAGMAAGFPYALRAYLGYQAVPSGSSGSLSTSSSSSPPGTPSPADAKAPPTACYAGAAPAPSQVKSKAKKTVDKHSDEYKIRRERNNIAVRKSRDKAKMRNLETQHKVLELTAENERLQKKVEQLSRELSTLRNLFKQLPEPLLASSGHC

What is called AC50 is the concentration giving half of the maximal activity seen. Turning to `c1ccc(C[P+](c2ccccc2)(c2ccccc2)c2ccccc2)cc1`, the figures for the AC50 in experiment [1], in experiment [5] and in experiment [9] were 132 nM (active), 100000 nM (active) and 10700 nM (active), respectively. Also, the outcome in experiment [2], in [3], in [4], in [6], in experiment [7] and in experiment [8] was inactive. The compound was classed as inactive in experiment [10], in [11], in experiment [12], in experiment [13], in [14] and in experiment [15]. Also, the call in experiment [16], in experiment [17], in [18], in [19] and in experiment [20] was inactive.

In the case of `CCCCCCCC/C=C\CCCCCCCC(=O)N(C)CC(=O)O`, the result in experiment [1], in [2], in [3], in experiment [4], in experiment [5] and in experiment [6] was inactive. Besides, the call in experiment [7], in experiment [8], in experiment [9], in [10], in experiment [11] and in experiment [12] was inactive. The result in experiment [13], in [14], in experiment [15], in [16], in [17] and in experiment [18] was inactive. In addition, the compound was classed as inactive in [19] and in [20].

Turning to `Cc1ccc2c(c1)OCC(=O)CO2`, the compound was called inactive in experiment [1], in experiment [2], in experiment [3], in experiment [4], in [5] and in experiment [6]. Besides, the outcome in experiment [7], in [8], in experiment [9], in [10], in experiment [11] and in [12] was inactive. Further, the result in experiment [13], in experiment [14], in [15], in [16], in experiment [17] and in experiment [18] was inactive. For the same compound, the compound was called inactive in experiment [19] and in experiment [20].

As to `C=CCOC(=O)CC(C)C`, the outcome in experiment [1], in experiment [2], in [3], in [4], in [5] and in experiment [6] was inactive. Further, the compound was called inactive in [7], in experiment [8], in [9], in [10], in [11] and in [12]. For the same compound, the result in experiment [13], in experiment [14], in experiment [15], in experiment [16], in [17] and in experiment [18] was inactive. Besides, the call in [19] and in [20] was inactive.

Consider `OCC(F)(F)C(F)(F)C(F)(F)C(F)(F)C(F)(F)C(F)(F)CO`, for which the AC50 was 291 nM (active) in [1] and 90.9 nM (active) in experiment [16]. The outcome in experiment [2], in [3], in experiment [4], in experiment [5], in experiment [6] and in [7] was inactive. The call in experiment [8], in experiment [9], in experiment [10], in [11], in [12] and in experiment [13] was inactive. Besides, the outcome in experiment [14], in [15], in experiment [17], in [18], in experiment [19] and in [20] was inactive.

On to `CC(C)CCCC(C)CCO` (stereo not given), for which the call in experiment [1], in experiment [2], in experiment [3], in experiment [4], in experiment [5] and in [6] was inactive. The compound was classed as inactive in [7], in [8], in [9], in [10], in experiment [11] and in experiment [12]. The compound was called inactive in experiment [13], in [14], in experiment [15], in experiment [16], in experiment [17] and in experiment [18]. The compound was called inactive in experiment [19] and in [20].
